Results filed as inconclusive are left out. Activity calls are given as the source filed them. Calls come from the whole dose curve; as a rule, active = well fitted curve in the direction sought with a large enough effect; inconclusive = small, poorly fitted or top-dose-only effect, or another doubt; inactive = no such curve, though single readings can be large; an effect the other way counts as inactive or inconclusive.
Tests used:
[1] = biological target: Luciferin 4-monooxygenase (Photinus pyralis) (UniProt P08659); assay: Firefly luciferase counterscreen qHTS: Assay Interference Panel against the NCATS CANVASS Library (AID 1347363)
Outline: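 Purified P. pyralis luciferase was added to compounds (11-point series) preincubated 15 min at room temperature with substrate containing 0.013 mM D-luciferin and 0.013 mM ATP; luminescence was read after 5 min.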

[2] = KB-8-5-11 Cancer Cell Toxicity qHTS against the NCATS CANVASS Library (AID 1347364); settings: KB-8-5-11 MDR cells viability, CellTiter-Glo, 72 h; at 15.4 µM (top of the series); note: nearly all actives have a fitted effect of over 75% in size
Outline: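 Viability read as CellTiter-Glo luminescence after 72 h at 37 °C, 5% CO2. 11-point compound series on 500 KB-8-5-11 cells/well in DMEM/10% FBS. Follow-up plating included 1 uM tariquidar in the medium.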

[3] = SDT Cancer Cell Toxicity qHTS against the NCATS CANVASS Library (AID 1347365);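 note: SDT canine glioma cells 500 per well in 1536 well plates; nearly all actives have a fitted effect of over 60% in size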
Outline: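 Cytotoxicity taken from CellTiterGlo ATP luminescence after 72 hr at 37C, 5% CO2. Canine glioma line SDT, 500 cells/well, treated at 11 concentrations; bortezomib dose series as control.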

[4] = KB-3-1 Cancer Cell Toxicity qHTS against the NCATS CANVASS Library (AID 1347366); settings: KB-3-1 viability, CellTiter-Glo luminescence, 72 h; at 15.4 µM (top of the series); note: nearly all actives have a fitted effect of over 75% in size
Outline: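 Cytotoxicity toward KB-3-1 cells (500/well, DMEM + 10% FBS) was scored by CellTiter-Glo luminescence following 72 hr exposure at 37C, with bortezomib titrated as control.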

[5] = qHTS for ATAD5 Agonist screened against the NCATS CANVASS Library (AID 1347367);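 note: luciferase reporter driven by ATAD5 which rises upon DNA damage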
Outline: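 Genotoxicity was scored as increased ATAD5-luciferase luminescence in HEK293T after 16hr of exposure, with cell viability measured by fluorescence beforehand in the same well.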

[6] = G06 Cancer Cell Toxicity qHTS against the NCATS CANVASS Library (AID 1347368); note: nearly all actives have a fitted effect of over 60% in size
Outline: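 Viability measured by CellTiterGlo ATP luminescence after 72 hr at 37C, 5% CO2. Canine G06 glioma cells plated at 500/well. Compounds tested as 11-point qHTS titrations.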

[7] = MCF7 Cancer Cell Toxicity qHTS against the NCATS CANVASS Library (AID 1347369); settings: MCF7 viability, ATP luminescence (CellTiter-Glo), 72 h; at 15.3 µM (top of the series)
Outline: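 This 72 hr qHTS scored MCF7 viability by CellTiterGlo luminescence, with 500 cells/well; bortezomib titration ran as control.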

[8] = qHTS for ATAD5 Antagonist screened against the NCATS CANVASS Library (AID 1347370);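 note: HEK293T cells carrying an ATAD5 luciferase reporter co-treated with 10 µM 5-fluorouridine; nearly all actives have a fitted effect of over 65% in size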
Text: Natural products and their derivatives continue to be wellsprings of nascent therapeutic potential. However, many laboratories have limited resources for biological evaluation, leaving their previously isolated or synthesized compounds largely or completely untested. To address this issue, the Canvass library of natural products was assembled (https://tripod.nih.gov/canvass), in collaboration with academic and industry researchers, for quantitative high-throughput screening (qHTS) across a diverse set of cell-based and biochemical assays. […] The library was formatted into 1536-well plates and evaluated in 50 qHTS (in an 11-pnt concentration series) bioassays with broad scope of disease-relevant mechanisms. The resulting data set from 50 different assays was then systematically analyzed to identify overall trends and specific natural products with interesting biological activities. […] Luminescence intensity is proportional to ATAD5 expression. […]
ATAD5 Agonist assay protocol: 1. […] A first readout of fluorescence signal was acquired via the ViewLux (PerkinElmer) plate reader using filter sets for AFC (380-400nmEx/505Em) and 1 second exposure setting. […] 8.#A second readout of luminescence signal was acquired via the ViewLux plate reader using a clear emission filter, 10 second exposure setting.

[9] = J3T Cancer Cell Toxicity qHTS against the NCATS CANVASS Library (AID 1347371);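 note: J3T is a canine glioma cancer cell line seeded at 500 cells per well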
Outline: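 Cytotoxicity read as CellTiterGlo ATP luminescence after 72 h incubation (37C, 5% CO2) of J3T canine glioma cells (500/well) with an 11-point compound series.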

[10] = biological target: Nuclear receptor subfamily 1 group I member 3 (Homo sapiens) (UniProt Q14994); assay: qHTS for Constitutive Androstane Receptor (CAR) Antagonist screened against the NCATS CANVASS Library (AID 1347372);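 note: cells stimulated with 50 nM CITCO agonist so inhibition reflects antagonism; luciferase from CYP2B6 promoter reporter driven by hCAR in HepG2 cells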
Outline: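 Cells were seeded and left 4hr to attach, then received compound at 11 concentrations and 50 nM CITCO. Following 24hr incubation, fluorescence viability and luciferase luminescence were read sequentially.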

Measured: outcome

Sequence of Nuclear receptor subfamily 1 group I member 3 (Homo sapiens) (Q14994 whole entry, looked up): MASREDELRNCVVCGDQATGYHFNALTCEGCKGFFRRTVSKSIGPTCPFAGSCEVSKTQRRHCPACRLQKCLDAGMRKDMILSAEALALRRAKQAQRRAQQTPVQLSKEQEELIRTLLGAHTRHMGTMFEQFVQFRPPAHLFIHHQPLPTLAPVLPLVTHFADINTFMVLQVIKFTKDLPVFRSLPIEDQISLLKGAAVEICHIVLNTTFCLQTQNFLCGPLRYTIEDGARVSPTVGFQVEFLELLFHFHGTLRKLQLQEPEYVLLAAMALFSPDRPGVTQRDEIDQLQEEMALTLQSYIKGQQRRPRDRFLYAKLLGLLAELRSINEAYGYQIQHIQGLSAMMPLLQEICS
Sequence of Luciferin 4-monooxygenase (Photinus pyralis) (P08659 whole entry, looked up): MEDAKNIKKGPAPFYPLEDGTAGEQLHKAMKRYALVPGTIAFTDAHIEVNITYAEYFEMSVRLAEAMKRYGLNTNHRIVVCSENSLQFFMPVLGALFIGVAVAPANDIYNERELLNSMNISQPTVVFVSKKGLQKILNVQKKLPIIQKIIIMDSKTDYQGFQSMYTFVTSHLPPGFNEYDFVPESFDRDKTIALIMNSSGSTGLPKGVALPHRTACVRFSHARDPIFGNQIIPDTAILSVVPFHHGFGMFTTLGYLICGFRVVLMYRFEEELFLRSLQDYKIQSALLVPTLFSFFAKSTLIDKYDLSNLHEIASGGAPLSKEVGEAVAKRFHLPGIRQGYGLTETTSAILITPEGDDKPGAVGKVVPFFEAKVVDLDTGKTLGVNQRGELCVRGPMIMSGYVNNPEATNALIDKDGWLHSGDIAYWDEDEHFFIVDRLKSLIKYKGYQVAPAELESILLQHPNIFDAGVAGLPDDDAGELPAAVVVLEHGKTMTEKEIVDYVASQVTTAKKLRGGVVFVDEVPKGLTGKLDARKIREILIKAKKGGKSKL

C[C@@H]1O[C@@H](OC[C@H]2O[C@@H](Oc3c(-c4ccc(O)c(O)c4)oc4cc(O)cc(O)c4c3=O)[C@H](O)[C@@H](O)[C@@H]2O)[C@H](O)[C@H](O)[C@H]1O
inactive: all assays above

— PubChem BioAssay (NCATS)
